Among the data in PubChem BioAssay (NCATS) are Potency and activity change, negative = inhibition values, retold here.

Structures are written as SMILES. Inconclusive results are not listed. The source made the active and inactive calls. Calls follow the shape of the full dose curve.
Potency is read from the fitted curve at half-maximal effect.

A short description of the first assay: Primary qHTS to identify inhibitors of SARS-CoV-2 cell entry (AID 1645846). Also: nearly all actives have a fitted effect of over 45% in size. The conditions noted are these: SARS-CoV-2 pseudovirus cell entry assay, luminescence; activity change, negative = inhibition: at 57.1 µM (top of the series) unless noted. The gist of the method:
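Using luciferase-reporting pseudoviruses carrying Wuhan-Hu-1 spike, the screen tracks entry into stably ACE2-expressing cells over 48 hr. Activity is expressed relative to spike particles versus particles lacking any fusion protein.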
As to `Cc1cncc(CN2CCC(=C3c4ccc(Cl)cc4CCc4cccnc43)CC2)c1`, the Potency was 12.6 µM (active).

`CC(C)[C@H]1C(=O)N[C@@H](CCCN=C(N)N)C(=O)NCC(=O)N[C@@H](CC(=O)O)C(=O)N[C@H](Cc2ccccc2)C(=O)N1C`: the activity change, negative = inhibition is -11.5% [at 27.1 µM].

`O=C1[C@@H]2[C@H]3CC[C@H](C3)[C@@H]2C(=O)N1C[C@@H]1CCCC[C@H]1CN1CCN(c2nsc3ccccc23)CC1`: the Potency is 31.6 µM (active).

Take `CC[C@@H](C(=O)[C@@H](C)[C@@H](O)[C@H](C)CCc1ccc(C)c(O)c1C(=O)O)[C@H]1O[C@](CC)([C@H]2CC[C@](O)(CC)[C@H](C)O2)C[C@@H]1C`: the Potency was 5.01 µM (active).

As for `C=CC[C@@H]1/C=C(\C)C[C@H](C)C[C@H](OC)[C@H]2O[C@@](O)(C(=O)C(=O)N3CCCC[C@H]3C(=O)O[C@H](/C(C)=C/[C@@H]3CC[C@@H](O)[C@H](OC)C3)[C@H](C)[C@@H](O)CC1=O)[C@H](C)C[C@@H]2OC`, the Potency result is “inactive”.

With `CCCCCCC(COC(=O)c1cccnc1)(COC(=O)c1cccnc1)COC(=O)c1cccnc1`, the activity change, negative = inhibition is -17.5%.

Regarding `CCOC(=O)Oc1c(OC)cc(C(=O)O[C@@H]2C[C@@H]3CN4CCc5c([nH]c6cc(OC)ccc56)[C@H]4C[C@@H]3[C@H](C(=O)OC)[C@H]2OC)cc1OC`, the Potency was 22.4 µM (active).

Consider `CC(C)C[C@H]1C(=O)N2CCC[C@H]2[C@]2(O)O[C@](NC(=O)[C@@H]3C=C4c5cccc6[nH]c(Br)c(c56)CC4N(C)C3)(C(C)C)C(=O)N12` (some centres not stated), for which the Potency is 22.4 µM (active).

On to `CNS(=O)(=O)CC1CCC(N(C)c2ncnc3[nH]ccc23)CC1` (configuration not stated), for which the Potency result is “inactive”.

For the compound `CC(CN(C)C)CN1c2ccccc2Sc2ccc(C(F)(F)F)cc21` (configuration not stated), the Potency was 12.6 µM (active).

Take `CC(=O)c1ccc2c(c1)N(CCCN1CCN(CCO)CC1)c1ccccc1S2`: the activity change, negative = inhibition is -25.7%.

On to `CO[C@H]1/C=C\O[C@@]2(C)Oc3c(C)c(O)c4c(O)c(c5c(c4c3C2=O)=NC2(CCN(CC(C)C)CC2)N=5)NC(=O)/C(C)=C\C=C/[C@H](C)[C@H](O)[C@@H](C)[C@@H](O)[C@@H](C)[C@H](OC(C)=O)[C@@H]1C`, for which the activity change, negative = inhibition was -26.3%.

Regarding `CC(C)(C)NCC(O)COc1ccccc1C1CCCC1` (configuration not stated), the Potency was 10 µM (active).

Take `O=C(O)c1ccc2nc(-c3cc(Cl)cc(Cl)c3)oc2c1`: the Potency result was “inactive”.

On to `O=C1CSC2(CCN(CCCN3c4ccccc4Sc4ccc(Cl)cc43)CC2)N1`, for which the Potency was 25.1 µM (active).

For `CC(=O)O[C@]1(C(C)=O)CC[C@H]2[C@@H]3C=C(C)C4=CC(=O)CC[C@@H]4[C@H]3CC[C@@]21C`, the activity change, negative = inhibition was -20%.

On to `CCCN1C[C@H](C)[C@@H](O)[C@](C)(O)[C@@H](CC)OC(=O)[C@H](C)[C@@H](O[C@H]2C[C@@](C)(OC)[C@@H](O)[C@H](C)O2)C(C)[C@@H](O[C@@H]2O[C@H](C)C[C@H](N(C)C)[C@H]2O)[C@](C)(O)C[C@H]1C` (some centres not stated), for which the Potency is 11.2 µM (active).

`CCN1CCN(Cc2ccc(Nc3ncc(F)c(-c4cc(F)c5nc(C)n(C(C)C)c5c4)n3)nc2)CC1`: the Potency is 10 µM (active).

A short description of a further assay: VSVG counterscreen qHTS to identify inhibitors of SARS-CoV-2 cell entry (AID 1645847). Also: nearly all actives have a fitted effect of over 65% in size. As to activity change, negative = inhibition: % is scaled to controls: 0 for no effect and ±100 for the full control effect. Conditions: VSV-G pseudotyped particle entry, luciferase; series mostly up to 57.2 µM. The gist of the method: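 Entry of VSV-G pseudotyped particles into human ACE2-expressing HEK293 cells was measured by luciferase luminescence 48 h after infection, with compound added 1 h beforehand.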
For orientation: The purpose of a counterscreen is to sort out artefacts and off-target activity.
`Cc1cncc(CN2CCC(=C3c4ccc(Cl)cc4CCc4cccnc43)CC2)c1`: the Potency is 27.1 µM (active).

Regarding `O=C1[C@@H]2[C@H]3CC[C@H](C3)[C@@H]2C(=O)N1C[C@@H]1CCCC[C@H]1CN1CCN(c2nsc3ccccc23)CC1`, the Potency was 3.04 µM (active).

For the compound `CC(Cc1ccc(O)c(O)c1)C(C)Cc1ccc(O)c(O)c1` (configuration not stated), the Potency is 27.1 µM (active).

Take `CC(CN1c2ccccc2Sc2cccnc21)N(C)C` (configuration not stated): the Potency is 24.1 µM (active).

Consider `[2H]C([2H])([2H])C(O)([C@@H](C)/C=C/[C@@H](C)[C@H]1CC[C@H]2/C(=C/C=C3C[C@@H](O)C[C@H](O)C3)CCC[C@]12C)C([2H])([2H])[2H]`, for which the Potency is 3.83 µM (active).

As for `CC(C)(C)NCC(O)COc1ccccc1C1CCCC1` (configuration not stated), the Potency was 12.1 µM (active).

As to `COC(=O)N[C@H](C(=O)N1CCC[C@H]1c1ncc(-c2ccc(-c3ccc(-c4cnc([C@@H]5CCCN5C(=O)[C@@H](NC(=O)OC)C(C)C)[nH]4)cc3)cc2)[nH]1)C(C)C`, the Potency is 1.71 µM (active).

Turning to `CCCN1C[C@H](C)[C@@H](O)[C@](C)(O)[C@@H](CC)OC(=O)[C@H](C)[C@@H](O[C@H]2C[C@@](C)(OC)[C@@H](O)[C@H](C)O2)C(C)[C@@H](O[C@@H]2O[C@H](C)C[C@H](N(C)C)[C@H]2O)[C@](C)(O)C[C@H]1C` (some centres not stated), the Potency entry was “inactive”.

Take `CCN1CCN(Cc2ccc(Nc3ncc(F)c(-c4cc(F)c5nc(C)n(C(C)C)c5c4)n3)nc2)CC1`: the Potency was 6.81 µM (active).
